Compound activity: PubChem, several laboratories
KLK7 zymogen act – proKLK7 zymogen activators, primary screen, biochemical, fluorescence intensity. Kallikrein-7 (Homo sapiens), P49862. purified proKLK7, EDANS-DABCYL substrate fluorescence; 100% is mature enzyme control, 0% vehicle. activation, % at 7 µM. 370,000 tested, 0.9% active;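 active means activation above the mean of all tested compounds plus 3 SD, computed per campaign excluding outliers beyond control limits, cut at about 13% in these data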
GRIN3A LBD mod – binders of NR3A ligand-binding domain, primary screen, biophysical, differential scanning fluorimetry, uHTS. Glutamate receptor ionotropic, NMDA 3A (GRIN3A) ligand-binding domain. NR3A LBD differential scanning fluorimetry, Tm shift; 0% = protein alone, 100% = glycine-bound protein. Tm shift relative to glycine control, % at 25 µM. 340,000 tested, 2.5% active. AID 1259313, 2017;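 active means melting temperature shift of at least 10% of the positive control shift, at one fixed dose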
FAS-TE inh – FAS thioesterase domain inhibitors, primary screen, biochemical, fluorescence intensity, uHTS | Fatty acid synthase (Homo sapiens), P49327 | recombinant FAS-TE, OMFH fluorogenic substrate, fluorescence endpoint | inhibition, % at 15 µM | 360,000 tested, 0.67% active;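 active means compounds whose normalised, plate-corrected inhibition of enzyme fluorescence in the single-dose primary screen is 50% or more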;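 further: 0% = DMSO with enzyme and 100% = substrate without enzyme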
ADAM17 inh – ADAM17 inhibitors, primary screen, biochemical, QFRET. 370,000 tested, 0.83% active. recombinant ADAM17, EDANS/DABCYL FRET peptide cleavage. inhibition, % at 6.95 µM. AID 720648, 2013;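 active means inhibition above the mean of compounds lying between control limits plus 3 SD, set per campaign, cut at about 8.5% in these data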;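 further: 0% = DMSO-only wells as the low control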
Target sequence (P78536 215-824 limits assumed): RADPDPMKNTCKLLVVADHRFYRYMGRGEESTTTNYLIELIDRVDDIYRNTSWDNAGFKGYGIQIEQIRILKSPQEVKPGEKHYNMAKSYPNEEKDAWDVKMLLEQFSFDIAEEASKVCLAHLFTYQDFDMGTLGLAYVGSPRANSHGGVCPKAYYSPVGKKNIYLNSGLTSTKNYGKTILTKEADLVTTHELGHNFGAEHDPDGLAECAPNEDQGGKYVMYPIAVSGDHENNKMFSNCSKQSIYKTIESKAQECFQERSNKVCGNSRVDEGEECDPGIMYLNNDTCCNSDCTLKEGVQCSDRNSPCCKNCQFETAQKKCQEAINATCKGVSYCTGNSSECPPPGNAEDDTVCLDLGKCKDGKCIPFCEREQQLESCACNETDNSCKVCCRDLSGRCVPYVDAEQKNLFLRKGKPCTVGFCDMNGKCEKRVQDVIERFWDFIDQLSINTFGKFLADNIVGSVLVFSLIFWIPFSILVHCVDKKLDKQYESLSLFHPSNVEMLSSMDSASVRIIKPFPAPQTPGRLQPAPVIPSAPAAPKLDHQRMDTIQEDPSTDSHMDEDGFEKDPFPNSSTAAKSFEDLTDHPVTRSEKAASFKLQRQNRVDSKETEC
ADAM10 inh – human ADAM10 inhibitors, primary screen, biochemical, QFRET, HTS | inhibition, % at 7 µM | AID 720582, 2013 | 370,000 tested, 0.62% active | Disintegrin and metalloproteinase domain-containing protein 10 (Homo sapiens), O14672 | recombinant ADAM10, EDANS/DABCYL FRET peptide cleavage, 3 h;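 active means inhibition above a per-campaign cutoff equal to the mean of compounds falling between control-based bounds plus 3 SD, cut at about 20% in these data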;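 further: 0% = DMSO wells while the 100% control is not disclosed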
FAS-TE conf – FAS thioesterase domain inhibitors, confirmation, biochemical, fluorescence intensity, single concentration; recombinant FAS-TE, OMFH fluorogenic substrate; inhibition, % at 15 µM; shares compounds with FAS-TE inh; 2,300 tested, 45% active; AID 624325, 2012;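 active means compounds inhibiting the enzyme by at least 50% at 15 µM in any one of the replicates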;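 further: 0% = enzyme with DMSO only and 100% = wells lacking enzyme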
Starred values were filed as active, the others as inactive. Sampled rows, rich in hits. Any-hit rate of the full collection: about 4.6%.

Screening Cc1ccccc1-n1c(=O)/c(=C\c2ccco2)s/c1=C(/C#N)C(=O)Nc1ccccc1 returned KLK7 zymogen act -3, GRIN3A LBD mod 2, FAS-TE inh 62*, ADAM17 inh 1, ADAM10 inh 6 and FAS-TE conf 18.
Cc1noc(/C=C/N(C)C)c1S(=O)(=O)N1CCCC(C(=O)NC2CCCCC2)C1 (stereo unspecified) was read as KLK7 zymogen act 0, GRIN3A LBD mod -3, FAS-TE inh 2, ADAM17 inh 3 and ADAM10 inh 4.
Screening COc1cc(-c2nc(C(=O)NC3CCCCC3)cc3c2[nH]c2ccccc23)cc(OC)c1OC returned KLK7 zymogen act -8, GRIN3A LBD mod -1, FAS-TE inh 84*, ADAM17 inh -29, ADAM10 inh -102 and FAS-TE conf 10.
`CCCCn1nnnc1C1c2ccccc2OCC(=O)N1Cc1ccc2c(c1)OCO2` (stereo unspecified) gave KLK7 zymogen act 0, ADAM17 inh -2 and ADAM10 inh 1.
Screening O=C(CCN1C(=O)/C(=C\c2ccccc2Cl)SC1=S)Nc1cccnc1 returned KLK7 zymogen act 0, GRIN3A LBD mod -6, FAS-TE inh 57*, ADAM17 inh 3, ADAM10 inh -6 and FAS-TE conf 54*.
CCOc1ccc(NC(=S)N2CCc3cc(OC)c(OC)cc3C2COc2ccc3c(C)cc(=O)oc3c2)cc1 (stereo unspecified) was read as KLK7 zymogen act -5, GRIN3A LBD mod -19, FAS-TE inh 78*, ADAM17 inh -57, ADAM10 inh -198 and FAS-TE conf 6.
Screening O=c1c2ccccc2n(Cc2ccno2)n1[C@@H](Cc1ccccc1)Cn1cc(-c2ccc(-c3ccccc3)cc2)nn1 returned KLK7 zymogen act -7, ADAM17 inh -21 and ADAM10 inh -89.
Cc1ccccc1CS(=O)(=O)Cc1ccc(C(=O)Nc2ccc(F)cc2F)o1 was read as KLK7 zymogen act 0, ADAM17 inh -3 and ADAM10 inh -15.
COc1ccc(OC)c(NC(=O)COC(=O)CCC2CCCC2)c1 was read as KLK7 zymogen act 0, GRIN3A LBD mod 2, FAS-TE inh 16, ADAM17 inh 1 and ADAM10 inh -2.
`COc1cccc(C2c3c(C)nn(-c4ccc([N+](=O)[O-])cc4)c3N=C3C(=O)Nc4ccccc4N32)c1` (stereo unspecified) gave KLK7 zymogen act 0, GRIN3A LBD mod 2, FAS-TE inh 72*, ADAM17 inh 0, ADAM10 inh -5 and FAS-TE conf -1.
Screening COC(=O)C[C@@H]1CC[C@H]2[C@H](COc3ccc(NC(=O)c4cccc(C(F)(F)F)c4)cc3C(=O)N2C)O1 returned KLK7 zymogen act 1, ADAM17 inh -3 and ADAM10 inh -2.
For O=C(Nc1ccc(C(O)(C(F)(F)F)C(F)(F)F)cc1)c1ccc(F)cc1F the results were ADAM17 inh 4 and ADAM10 inh 12.
Screening C[C@@H]1[C@@H](O)C[C@@]2(C[C@H](O)c3cc(Cl)ccc3O2)O[C@H]1c1ccccc1Cl returned KLK7 zymogen act 0, ADAM17 inh 6 and ADAM10 inh 6.
Cc1ccc(S(=O)(=O)N2[C@@H](c3ccc(C(C)(C)C)cc3)C(C(=O)O)=CC[C@H]2c2ccc(Cl)cc2)cc1 was read as KLK7 zymogen act 0, GRIN3A LBD mod 0, FAS-TE inh 55*, ADAM17 inh 6, ADAM10 inh 10 and FAS-TE conf 49*.
Screening C=CCn1c(C)cc(C(=O)COC(=O)c2n[nH]c(=O)c3ccccc23)c1C returned KLK7 zymogen act 0, GRIN3A LBD mod -1, FAS-TE inh -5, ADAM17 inh -2 and ADAM10 inh -9.
`CCCCCC1CC(=O)NC1(C(=O)OCC)C(=O)OCC` (stereo unspecified) gave KLK7 zymogen act 0, GRIN3A LBD mod 0, FAS-TE inh 1, ADAM17 inh -3 and ADAM10 inh -14.
Screening N#Cc1cc2nc(O)c(O)nc2cc1[N+](=O)[O-] returned KLK7 zymogen act 0, GRIN3A LBD mod -4, FAS-TE inh 52*, ADAM17 inh 2, ADAM10 inh -1 and FAS-TE conf 56*.
Screening COC(=O)[C@]12C[C@H](CC(=O)NCc3ccc(OC)c(OC)c3)C(=O)N(CCc3ccc(OC)c(OC)c3)C1=C[C@H](C1CCCC1)O[C@@H]2C returned KLK7 zymogen act 0, ADAM17 inh 0 and ADAM10 inh 6.
`O=C1c2ccc(-c3ccc(Cl)c(C(F)(F)F)c3)cc2S(=O)(=O)c2cccc(C(=O)N3CCN(c4ncc(Br)cn4)CC3)c21` gave KLK7 zymogen act 0, GRIN3A LBD mod -3, FAS-TE inh 69*, ADAM17 inh -4, ADAM10 inh -10 and FAS-TE conf 11.
For CCOC(=O)[C@H](Cc1ccccc1)NC(=O)[C@H]1C[C@@]2(N3CCCCC3)c3ccccc3N(C(=O)OC(C)(C)C)[C@H]2N1C(=O)OC(C)(C)C the results were KLK7 zymogen act -1, ADAM17 inh 5 and ADAM10 inh 12.
Screening COc1ccccc1COC(=O)c1cccc(S(=O)(=O)N2CCCC2)c1 returned KLK7 zymogen act 0, GRIN3A LBD mod 0, FAS-TE inh 21, ADAM17 inh 2 and ADAM10 inh 7.
For CC(C)(C)c1nc2scc(-c3cccs3)c2c(=O)o1 the results were KLK7 zymogen act 0, GRIN3A LBD mod 3, FAS-TE inh 58*, ADAM17 inh -4, ADAM10 inh -6 and FAS-TE conf 56*.
Screening N/C(=N\OC(=O)CC1CCCCC1)c1cccc([N+](=O)[O-])c1 returned KLK7 zymogen act 0, GRIN3A LBD mod -2, FAS-TE inh 62*, ADAM17 inh 0, ADAM10 inh -2 and FAS-TE conf 68*.
Cc1cc(=O)oc2c3c(cc(OCC(=O)NCc4ccco4)c12)OC(C)(C)CC3 was read as KLK7 zymogen act 12, GRIN3A LBD mod 1, FAS-TE inh 8, ADAM17 inh inactive and ADAM10 inh inactive.
